The values below come from PubChem BioAssay (Tox21).

“And” between values parts separate entries of the source, which are not always exact repeats. Equal values may be shown once. Records with an inconclusive call do not appear. Some compounds were tested as several samples or in several runs, with calls that do not always agree. The source made the active and inactive calls. Unless noted, the call rests on the fitted dose curve; in most records, active means well fitted curve in the direction sought with a large enough effect in the repeat runs; inconclusive means weak or mixed curves; inactive means no such curve, though single readings can be large; an effect the other way counts as inactive or inconclusive.

The nature of test [1]: qHTS assay to identify small molecule agonists of the vitamin D receptor (VDR) signaling pathway - cell viability counter screen (AID 743224). Further: series mostly up to about 63 µM; nearly all actives have a fitted effect of over 50% in size. The method in brief: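 Cytotoxicity counter screen: VDR-bla cells, 16 h compound exposure at 37C, 5% CO2; CellTiter-Glo luminescence, 30 min RT, same wells as bla read.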
A short description of test [2]: qHTS assay to identify small molecule antagonists of the vitamin D receptor (VDR) signaling pathway - cell viability counter screen (AID 743225). Further: nearly all actives have a fitted effect of over 50% in size. The method in brief: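 In this counter screen, VDR-bla HEK 293T cells receive test compound plus 3 nM final calcitriol for 16 h at 37C. Room-temperature steps of 2 h with the beta-lactamase substrate, then 30 min with CellTiter-Glo, precede the luminescence read.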
In general terms: qHTS replaces the single test concentration by a dilution series.

Test [3] is described as follows: qHTS assay to identify small molecule agonists of the NFkB signaling pathway (AID 1159509; active means well fitted curve in the direction sought with a large enough effect in the signal ratio in the repeat runs, not every such curve was filed as active; the % refers to the signal ratio; further: series mostly up to about 61 µM). The method in brief:
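Agonist activity was read as beta-lactamase-driven FRET change (460 and 530 nm emission, 405 nm excitation) following 1.5 hr substrate loading at room temperature. Beforehand, ME-180 NFkB-bla reporter cells were treated with compounds for 5 hr at 37 C.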

Test [4] is described as follows: qHTS assay to identify small molecule agonists of the NFkB signaling pathway - cell viability counter screen (AID 1159515; calls by dose curve; further: series mostly up to about 61 µM; nearly all actives have a fitted effect of over 55% in size). The method in brief: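 ME-180 NFkB-bla cells, 2,000/well; overnight attach; compound 5 hr, 37 C/5% CO2; LiveBLAzer substrate 1.5 hr RT; then CellTiter-Glo in same wells, 30 min RT, luminescence read.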
Test [5] in a line: qHTS assay to identify small molecule agonists of the endoplasmic reticulum stress response signaling pathway (AID 1159516; active means well fitted activation curve with a large enough effect in the signal ratio in the repeat runs, not every such curve was filed as active; the % refers to the signal ratio). The method in brief: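 HeLa ESRE-bla reporter line; cpd 5 h, 37 C/5% CO2; LiveBLAzer B/G FRET substrate 2 h RT; ex 405, em 460/530 nm.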
Test [6] is described as follows: qHTS assay to identify small molecule agonists of the endoplasmic reticulum stress response signaling pathway - cell viability counter screen (AID 1159517; calls by dose curve;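 further: HeLa cells carrying an ER stress response element beta-lactamase reporter; series mostly up to about 61 µM; nearly all actives have a fitted effect of over 50% in size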). The method in brief: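 In parallel with the ESRE reporter read, cytotoxicity was scored by CellTiter-Glo luminescence (30 min, room temperature) on HeLa ESRE-bla cells dosed for 5 hr.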
Test [7] in a line: qHTS assay to identify small molecule antagonists of the retinoid-related orphan receptor gamma (ROR-gamma) signaling pathway - cell viability counter screen (AID 1159520). Further: nearly all actives have a fitted effect of over 50% in size. Further: potency means the concentration at half of the fitted maximal effect. The method in brief:
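Tet-on ROR gamma CHO cells were given compounds for 2 hr, then doxycycline hyclate at 1 uM final, and incubated 16 hr at 37 C. Viability was measured as ATP content by CellTiter-Glo luminescence.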

Test [8] concerns the target Nuclear receptor ROR-gamma (Homo sapiens) (UniProt P51449). Kind of test: qHTS assay to identify small molecule antagonists of the retinoid-related orphan receptor gamma (ROR-gamma) signaling pathway (AID 1159521; further: nearly all actives have a fitted effect of over 50% in size; further: potency means the concentration at half of the fitted maximal effect). The method in brief: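 Screening format: cell-based luciferase reporter in CHO cells with doxycycline-inducible RORγ. Compound pre-exposure lasts 2 h, doxycycline is 1 uM final, induction runs 16 h at 37 C, and ONE-Glo luminescence is read.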

Test [9] in a line: qHTS assay to identify small molecule agonists of the AP-1 signaling pathway - cell viability counter screen (AID 1159525; calls by dose curve; further: nearly all actives have a fitted effect of over 55% in size). The method in brief: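 Same-well cytotoxicity counter screen of the Tox21 10K library in ME-180 cells. The readout is ATP-dependent luminescence after 5 h compound treatment. Data are normalised to DMSO and tetra n-octyl ammonium bromide controls.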
Test [10] in a line: qHTS assay to identify small molecule agonists of the AP-1 signaling pathway (AID 1159526; calls by dose curve).

Regarding `CC(C)OC(=O)Nc1cccc(Cl)c1`, the result in [1], in test [2], in [3], in [4], in [5] and in test [6] was inactive. The Potency entry in test [7], in test [8] and in test [9] was “inactive” in each case.

With `O=c1[nH]c(=O)[nH]c(=O)[nH]1`, the result in test [1], in test [2], in test [3], in test [4], in test [5] and in test [6] was inactive. Besides, the Potency result in test [7], in test [8], in [9] and in test [10] was “inactive” throughout.

As for `CC(C#N)CCC#N` (stereo not given), the result in test [1], in test [2], in test [3], in test [4], in test [5] and in test [6] was inactive. The Potency result in test [7], in test [8] and in [10] was “inactive” each time.

Consider `c1cc2c3c(cccc3c1)CC2`, for which the call in test [1], in test [2], in test [3], in test [4], in [5] and in test [6] was inactive. Besides, the Potency entry in test [7], in test [8] and in test [10] was “inactive” each time.

As to `c1ccc(-c2ccccc2)cc1`, the molecule was called inactive in test [1], in test [2], in test [3], in [4], in test [5] and in test [6]. Besides, the Potency result in test [7], in test [8] and in test [10] was “inactive” each time.

As for `NCCc1ccc(O)cc1`, the molecule was called inactive in test [1], in [2], in [3], in test [4], in test [5] and in test [6]. In addition, the Potency entry in test [7], in [8], in test [9] and in [10] was “inactive” each time.

Take `CCOC(=O)c1ccccc1C(=O)OCC`: the outcome in test [1], in [2], in [3], in [4], in test [5] and in [6] was inactive. Besides, the Potency entry in test [7], in [8], in test [9] and in test [10] was “inactive” in each case.

Take `NCC(O)c1ccc(O)cc1` (stereo not given): the result in test [1], in test [2], in test [3], in [4], in test [5] and in test [6] was inactive. Besides, the Potency entry in test [7], in test [8], in [9] and in test [10] was “inactive” in each case.

As for `CC(C)C1(C)N=C(c2nc3ccccc3cc2C(=O)O)NC1=O` (stereo not given), the result in test [1], in test [2], in test [3], in test [4], in test [5] and in [6] was inactive. In addition, the Potency result in [7], in test [8] and in test [10] was “inactive” throughout.

As to `Cc1cc(-c2cc(C)c(N)c(C)c2)cc(C)c1N`, the call in test [1], in test [2], in test [3], in [4], in [5] and in [6] was inactive. The Potency result in test [7], in test [8], in test [9] and in [10] was “inactive” throughout.

Regarding `CC(C)NC(=O)N1CC(=O)N(c2cc(Cl)cc(Cl)c2)C1=O`, the result in test [1], in [2], in [3], in [4], in test [5] and in test [6] was inactive. The Potency entry in test [7], in [8], in test [9] and in test [10] was “inactive” in each case.

As for `Cc1ccccc1O`, the molecule was called inactive in [1], in test [2], in [3], in [4], in test [5] and in [6]. Further, the Potency result in test [7], in test [8], in [9] and in test [10] was “inactive” throughout.

On to `COC(=O)c1ccccc1C(=O)OC`, for which the call in test [1], in test [2], in [3], in [4], in test [5] and in test [6] was inactive. Also, the Potency result in test [7], in [8] and in test [10] was “inactive” throughout.

For the molecule `Nc1ccc(Br)cc1`, the outcome in test [2], in [3], in [4], in test [5] and in test [6] was inactive. The Potency entry in [7], in test [8], in test [9] and in test [10] was “inactive” each time.

On to `CCCCN(CC)C(=O)SCCC`, for which the call in test [1], in [2], in [3], in test [4], in [5] and in test [6] was inactive. Also, the Potency result in test [7], in test [9] and in test [10] was “inactive” in each case.

With `CCCCN(CCCC)SN(C)C(=O)Oc1cccc2c1OC(C)(C)C2`, the result in [1], in [2], in [3], in test [4], in [5] and in test [6] was inactive. Also, the Potency in test [7] was 62.1 µM (active); in [8], 22 µM (active) and 30.6 µM (active). Besides, in test [10], the Potency entry was “inactive”.

Take `COc1ccc2c3c1O[C@H]1[C@@H](O)C=C[C@H]4[C@@H](C2)N(C)CC[C@@]341`: the molecule was called inactive in test [1], in [2], in [3], in [4], in [5] and in test [6]. Also, the Potency result in test [7] and in test [10] was “inactive” each time. For the same molecule, in test [8], the Potency is 60.1 µM (active) and inactive.

With `CCCC1COC(Cn2cncn2)(c2ccc(Cl)cc2Cl)O1` (stereo not given), the outcome in test [1], in test [2], in test [3], in test [4], in test [5] and in [6] was inactive. For the same molecule, the Potency entry in [7], in test [9] and in test [10] was “inactive” in each case. Moreover, the Potency in [8] was 43.3 µM (active).

For `Cc1ccc([N+](=O)[O-])cc1C`, the molecule was classed as inactive in test [1], in [2], in test [3], in test [4], in test [5] and in test [6]. Also, the Potency result in [7], in [8] and in [10] was “inactive” throughout.

As for `Cn1cc(-c2ccccc2)c(=O)c(-c2cccc(C(F)(F)F)c2)c1`, the call in test [1], in test [2], in test [3], in [4], in test [5] and in test [6] was inactive. Also, the Potency entry in test [7], in test [8], in test [9] and in test [10] was “inactive” in each case.

Regarding `Cc1cc(Cl)ccc1O`, the molecule was called inactive in [1], in [2], in test [3], in test [4], in [5] and in [6]. The Potency entry in test [7], in test [8], in test [9] and in test [10] was “inactive” throughout.

In the case of `CC(C)(C)OOC(=O)c1ccccc1`, the outcome in test [1], in test [2], in [3], in test [4], in test [5] and in test [6] was inactive. Moreover, the Potency result in test [7], in [8] and in [10] was “inactive” in each case.

On to `c1ccc2c(c1)Oc1ccccc1O2`, for which the result in test [1], in [2], in [3], in test [4], in [5] and in test [6] was inactive. Also, the Potency entry in test [7], in [8], in test [9] and in test [10] was “inactive” in each case.

As to `CC(C)OC(=O)Nc1ccccc1`, the result in [1], in [2], in [3], in [4], in test [5] and in test [6] was inactive. Also, the Potency entry in test [7], in [8], in [9] and in test [10] was “inactive” in each case.

Take `CN(C)[C@@H]1C(=O)C(C(N)=O)=C(O)[C@@]2(O)C(=O)C3=C(O)c4c(O)cccc4[C@@](C)(O)[C@H]3C[C@@H]12`: the outcome in [3], in [4], in test [5] and in [6] was inactive. For the same molecule, the Potency entry in [7], in test [9] and in [10] was “inactive” in each case.
